# Screening results deposited in PubChem BioAssay by several laboratories.
# In the library only some 1.2% were active in any assay of this set; here they are far more common.
# NCOA3 inh: SRC3 coactivator transcriptional activity inhibitors, primary screen, cell-based, luminescence; HEK293 GAL4-SRC3 luciferase reporter; inhibition, % at 3.6 µM; Nuclear receptor coactivator 3 (Homo sapiens), Q9Y6Q9; actives 0.17% (n = 360,000);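 active = inhibition above a per-campaign cutoff, the mean of all compounds plus 3 SD, cut at about 60% in these data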;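 also: 0% = DMSO-treated cells and 100% = gossypol-treated cells at 36 µM; higher means less SRC3-driven luciferase light from the GAL4 reporter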
# NCOA1 inh: SRC1 coactivator transcriptional activity inhibitors, primary screen, cell-based, luminescence; Nuclear receptor coactivator 1 (Homo sapiens), Q15788; actives 0.12% (n = 360,000); inhibition, % at 3.6 µM; AID 588354, 2011; HEK293 GAL4-SRC1 luciferase reporter;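 active = inhibition above the campaign mean plus 3 SD, with each screening campaign given its own cutoff, cut at about 60% in these data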;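 also: 0% = DMSO treated cells and 100% = gossypol at 36 µM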
# Shn3 3UTR inh: reduction of Shn3 3'UTR firefly luciferase signal, primary screen, Schnurri-3 inhibitor project, cell-based, Clone20 osteoblasts, set 2; inhibition, % at 12.5 µM; actives 0.52% (n = 360,000); Clone20 osteoblast Shn3 3'UTR firefly luciferase, 24 h;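 active = mean inhibition of at least 75% with every replicate also reaching 75%; inconclusive = mean inhibition at least 75% but some replicate below; inactive = mean inhibition below 75%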;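 also: 0% = median of neutral control wells and 100% = pilot-screen positive control compound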
# LRH-1 inv ag: LRH-1 (NR5A2) inverse agonists, primary screen, cell-based, luminescence, HEK293T, StAR-luciferase reporter | actives 0.13% (n = 360,000) | LRH-1 transfected, 24 h | inhibition, % at 3.6 µM;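 active = inhibition above the mean inhibition of all tested compounds plus 3 SD, cut at about 73% in these data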;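 also: 0% = DMSO wells and 100% = reporter-only cells lacking LRH-1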
# Target sequence (O00482 whole entry, looked up): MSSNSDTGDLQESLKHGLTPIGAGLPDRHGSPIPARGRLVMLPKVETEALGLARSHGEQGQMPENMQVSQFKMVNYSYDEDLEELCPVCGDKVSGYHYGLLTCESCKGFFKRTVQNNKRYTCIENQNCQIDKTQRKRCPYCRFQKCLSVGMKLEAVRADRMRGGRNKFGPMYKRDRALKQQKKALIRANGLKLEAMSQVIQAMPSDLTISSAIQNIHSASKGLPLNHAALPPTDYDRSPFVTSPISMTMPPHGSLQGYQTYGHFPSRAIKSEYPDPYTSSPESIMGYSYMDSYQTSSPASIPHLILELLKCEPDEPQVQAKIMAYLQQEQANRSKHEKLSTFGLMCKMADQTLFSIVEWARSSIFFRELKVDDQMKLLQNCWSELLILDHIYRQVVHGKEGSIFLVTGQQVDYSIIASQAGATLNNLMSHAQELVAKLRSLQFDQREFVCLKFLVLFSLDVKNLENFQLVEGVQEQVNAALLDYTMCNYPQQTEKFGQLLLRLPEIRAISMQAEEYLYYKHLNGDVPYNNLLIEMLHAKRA
# SRC2 inh: inhibition of GAL4-SRC2 driven luciferase reporter, primary screen, SRC2 inhibitor project, cell-based, luminescence. HEK293 GAL4-SRC2 luciferase reporter. inhibition, % at 9 µM. actives 0.17% (n = 370,000). AID 651957, 2012;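 active = inhibition above the mean inhibition of all tested compounds plus 3 SD, set per campaign, cut at about 52% in these data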;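 also: 0% = DMSO treated cells and 100% = cells given Gossypol at 36 µM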
# LMP1 NFkB inh: EBV LMP1-driven NF-kappaB luciferase reporter inhibitors, primary screen, cell-based, luminescence, single point. LMP1-induced NF-kappaB luciferase reporter cells. inhibition, % at 12.5 µM. actives 0.69% (n = 350,000). AID 504558, 2011; in the data active = inhibition above about 41%; inconclusive = no clear call, values can overlap the other calls;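 also: 0% = neutral control wells and 100% = reference inhibitor control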
# Starred values were filed as active, the others as inactive; ? = inconclusive; / = not tested or not shown.
SMILES,NCOA3 inh,NCOA1 inh,Shn3 3UTR inh,LRH-1 inv ag,SRC2 inh,LMP1 NFkB inh
O=C(Nc1cccc(Cl)c1)Nc1ccnc(-c2cccnc2)n1,23.4,9.2,-56.4,8.5,29.2,58.2*
CC(C)=CCC/C(C)=C/CNC(=O)C[C@H]1C[C@H](C(=O)N2CCOCC2)[C@@]2(C)c3[nH]c4cc(CCC(=O)N(C)C)ccc4c3CCN2C1=O,-51.6,2.7,88.8*,0.0,-10.3,6.2
O=C(Nc1cccc(Cl)c1)Nc1cnccn1,1.1,-51.7,11.8,-27.3,-32.2,-1.7
CC1CCCN(S(=O)(=O)c2cc3c4c(c2)C(C)C(=O)N4CCC3)C1 (stereo unspecified),3.5,-16.9,0.7,0.0,15.5,69.3*
Cn1c(-c2ccccc2)cc2ccccc21,-42.0,-48.8,-1.1,3.8,11.3,-2.0
CCN=C1NN=C(c2cc(C)n(CCc3ccccc3)c2C)CS1,-25.3,-10.6,-61.0,-1.4,-25.2,-9.1
c1ccc(CN2CCN(c3ncnc4c3[nH]c3ccccc34)CC2)cc1,35.5,-0.8,84.8,36.7,20.3,53.0*
COC(=O)[C@]12C[C@H](CC(=O)N3CCSCC3)C(=O)N(Cc3ccccc3)C1=C[C@H](C(C)C)O[C@@H]2C1CC1,/,/,/,/,3.5,/
Cc1ccccc1NC(=O)c1nc(S(C)(=O)=O)ncc1Cl,-37.1,-67.1,97.5*,-28.1,-12.1,-21.8
C/C(CC(=O)Nc1ccccc1C(F)(F)F)=N\NC(=O)c1cnccn1,-53.8,-66.0,-9.0,-31.3,-67.6,3.6
CC1CC(C)(C)Nc2ccc(N=O)cc21 (stereo unspecified),-11.0,-26.7,92.7*,-4.4,30.6,20.7
CCCN1C=CC(=C2C(=O)c3ccccc3C2=O)C=C1,66.8*,47.1,77.3,28.2,85.3*,86.7*
CCCC(=O)NC(c1ccc(C)cc1)c1ccc2cccnc2c1O (stereo unspecified),68.3*,65.3*,74.3,85.0*,/,62.5*
CC(C)N1CCCCC(NC(=O)c2cccc(F)c2)C1=O (stereo unspecified),/,/,/,/,-24.9,/
Cc1ccc(N/C=C/C(=O)c2ccc(C)cc2)cc1,-45.5,-99.4,-63.5,-126.1,-45.5,-38.6
COc1ccc(C(=O)N2CC(=O)Nc3ccccc32)cc1S(=O)(=O)N1CCCC1,4.9,-6.3,32.3,2.6,-48.9,43.2*
CCc1cc2c(Sc3nc4ccccc4s3)ncnc2s1,21.2,-11.6,53.6,9.1,34.6,43.3*
CC(=O)Nc1sc2c(c1-c1nc3ccccc3s1)CCN(C(C)C)C2,24.1,46.1,81.0,59.4,/,78.2*
O=C1CC2(CCN(C(=O)c3ccccc3F)CC2)Oc2ccccc21,7.6,-4.0,87.3*,4.4,-10.6,15.0
COC(=O)c1cc2c(c3c4cc(OC)ccc4n(S(=O)(=O)c4ccc(OC)cc4)c13)C(=O)N(Cc1ccco1)C2,/,/,/,/,0.4,/
CCOC(=O)CCC(NC(=O)c1cncc(O)c1)C(=O)OCC (stereo unspecified),6.2,-12.3,-3.9,10.6,-8.6,-0.3
CCC(=O)c1cn(CC(=O)Nc2ccccc2Cl)c2ccccc12,15.0,0.8,88.8*,-6.2,9.6,-1.8
COC(=O)C1CN(Cc2cn(Cc3ccc(OC)cc3)nn2)CCS(=O)(=O)N1Cc1ccc(OC)cc1 (stereo unspecified),/,/,/,/,3.8,/
NC(=O)C1(N2CCCCC2)CCN(C(=O)c2ccc(-n3cnnn3)cc2)CC1,-31.6,-16.9,-2.0,-6.1,-13.5,64.2*
CC(C)CCNc1nc(N)c([N+](=O)[O-])c(N2CCCCCC2)n1,29.5,13.4,86.8*,-5.5,18.6,5.8
SMILES,NCOA3 inh,NCOA1 inh,Shn3 3UTR inh,LRH-1 inv ag,SRC2 inh,LMP1 NFkB inh
Cc1ccc(-n2nc3c([n+]2[O-])CCc2c-3no[n+]2[O-])cc1,0.8,-41.6,89.9*,2.1,24.9,22.1
COc1ccc(C(=O)Nc2ccc(N3CCN(C(=O)c4ccccc4C)CC3)cc2)cc1,33.0,20.8,24.2,12.6,32.4,51.5*
C=CC[C@H]1c2ccccc2[C@H]2N3N=Cc4ccccc4[C@H]3[C@H](CCCC)C(=O)N2N1C(=O)c1ccccc1,/,/,/,/,-1.5,/
Cc1ccc(/C=N/Nc2ccc(C(=O)O)cc2)s1,15.0,-14.7,50.0,-15.7,40.2,69.7*
O=S1(=O)c2ccc(Br)cc2OC[C@H](Cc2ccccc2)N1Cc1cn(Cc2ccc(C(F)(F)F)cc2)nn1,/,/,/,/,-2.2,/
COc1cc(/C=C2\SC(=Nc3ccccc3)N(CCc3c[nH]c4ccccc34)C2=O)ccc1OC(C)C(=O)O (stereo unspecified),11.4,-4.2,-23.8,-6.6,3.7,-3.1
Cc1nc2c(-c3ccc(Cl)cc3)c(C)[nH]n2c(=O)c1Cc1ccccc1,45.7,34.6,37.6,38.9,-9.1,43.4*
O=C(c1cccc(F)c1F)N1CCCC(c2nc(-c3cccs3)no2)C1 (stereo unspecified),/,/,/,/,19.5,/
COc1ccc(CN(C(=O)c2nsc(Cl)c2Cl)C(C(=O)NC2CCCC2)c2ccc(C)cc2)cc1 (stereo unspecified),5.1,-6.9,19.6,-3.5,15.2,53.7*
C=CC(=O)NC1CCCCN(C)C1=O (stereo unspecified),/,/,/,/,-10.5,/
Cc1ccc(NC2=C/C(=N/S(=O)(=O)c3cccs3)c3ccccc3C2=O)cc1C,-29.6,-3.0,-4.7,-19.1,-26.1,-64.8
COc1ccc(-c2nnc(SCc3c(F)cccc3F)n2N)cc1,/,/,/,/,-40.3,/
COc1cccc(C(=O)OCn2nnc3ccccc3c2=O)c1OC,-7.6,1.7,13.0,9.3,12.8,53.5*
O=C(CSCc1cccc(CSCC(=O)Nc2ccccc2)n1)Nc1ccccc1,-5.5,2.5,-4.2,-14.0,10.6,3.9
c1ccc(CCNc2nc(-c3ccccn3)nc3ccccc23)cc1,32.7,16.4,/,63.5,-18.0,46.2*
COC(=O)C1C(=O)C=C(Nc2ccc(F)cc2)CC1c1ccc(OC)cc1 (stereo unspecified),-28.6,-39.4,-24.1,-43.0,-40.8,-10.0
COc1ccc(NC(=O)c2sc3ncnc(N4CCN(c5ccccn5)CC4)c3c2C)cc1Cl,2.7,-3.6,88.3*,-23.5,25.5,44.0*
COc1ccc(N=Nc2cc(C)ccc2O)cc1,-66.3,-151.0,-58.4,-140.3,-66.8,-19.5
C=CCN1C(c2ccccc2)=CS/C1=C(\C#N)c1nnc2n1CCCCC2,2.9,-2.6,10.7,-2.4,-19.0,-14.0
